From PubChem BioAssay AID588413 (Sanford-Burnham Center for Chemical Genomics, 2011) come the findings set out here.

About 2,500 (0.74%) of roughly 340,000 compounds were called active. Shown is part of a subset that was picked to be rich in actives. Values without a mark were called inactive.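 The calls were made as follows: active = inhibition above about 55% (limit read from the data); inactive = the rest.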

The nature of this test: blockers of Gli reporter signaling – luciferase luminescence, Sufu-KO-LIGHT cells, uHTS, primary screen (AID 588413).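 Also: 0% = DMSO-treated cells and 100% = wells with medium but no cells.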 To be noted: Sufu-KO-LIGHT fibroblasts, at 5 µM, active compounds read high.
Broadly, the inhibition is the change of the read-out against control, counted positive when it falls. For `O=C1Nc2ccc(Br)cc2/C1=N/N=C/C1=C(N2CCOCC2)C(=C\c2ccccc2)/CC1`, the inhibition was 20.5%. The same measure for `c1ccc(C(c2ccccc2)N2CCN(Cc3nnnn3C3CCCCC3)CC2)cc1`: -7.75%; for `O=C(Nc1ccccc1C(=O)NCC1CCCO1)c1ccccc1F` (stereo not given): -6.12%; for `COc1ccccc1CNC(=O)C1CCN(c2nc3ccccc3o2)CC1`: 79.4% (active). Regarding `CN(C)c1cc[n+](Cc2ccccc2)cc1`, the inhibition was 55.3% (active). The same measure for `CSc1nsc(SC)c1NC(=O)OC1CCCCC1`: 3.57%. As for `CC(=O)OC(C)C[N+](C)(C)C` (stereo not given), the inhibition is 15.8%.

As to `Cc1cc(C(=O)CSc2nc(N)cc(=O)[nH]2)c(C)n1-c1cccc(F)c1`, the inhibition was 56.6% (active). The same measure for `COc1ccc(C(=O)NC2CC(C)(C)Cc3c2cnn3-c2ccccc2)c(OC)c1` (stereo not given): 14%; for `COc1cccc(NC(=O)COC(=O)CCOc2ccccc2OC)c1`: -1.81%. Regarding `CCn1c(/C=C/c2ccc([N+](=O)[O-])o2)nc2ccccc2c1=O`, the inhibition is 80% (active). For `CN(CC(=O)NC(=O)Nc1ccccc1F)Cc1ccccc1` the value was -0.74%; for `c1ccc(-n2nnnc2NC2CCCCCC2)cc1`, 8.53%; for `CC(=NCc1ccco1)c1c(C(F)(F)F)[nH]n(-c2nc3ccccc3s2)c1=O`, -17.2%.

On to `CCN(CC(=O)Nc1ccc(OC)cc1)C(=O)CSCc1ccc(C)cc1`, for which the inhibition is -9.04%.

Take `COc1ccc2cc(C3=CC(=O)C[C@H](c4ccc5c(c4)OCO5)C3)ccc2c1`: the inhibition was -5.21%. As to `COc1ccccc1N1CCN(C(=O)c2c(-c3c(Cl)cccc3Cl)noc2C)CC1`, the inhibition was -1.94%.

As to `COc1ccc(-c2c(C#Cc3ccsc3)c3cc(-c4ccc(CN5CCOCC5)cc4)ccc3n2C)cc1`, the inhibition was 9.39%. For `COC(=O)CC(CC(=O)OC)n1cccc1` the value was 6.12%; for `CCOC(=O)c1ccc(NC(=O)Cn2cnc3cc(C)c(C)cc32)cc1`, 65% (active); for `NC(=O)N1CCCC1C(=O)Nc1ccc(Cl)c(Cl)c1` (stereo not given), 1.62%. For the compound `O=C(CSC(=S)N1CCCCC1)c1c(F)cccc1F`, the inhibition was -23.9%. With `CCOC(=O)c1sc2nc(C)nc(Nc3ccc(OC)c(OC)c3)c2c1C`, the inhibition was 12.9%. The same measure for `COc1cccc(-n2cc3c(c2-c2ccccc2)c(=O)n(C)c(=O)n3C)c1`: 1.34%; for `CCCN(CCC)C(=S)Nc1cc(C(=O)OC)ccc1C(=O)OC`: 1.47%; for `COc1ccc(NC(=O)CNC(=O)Cn2ccc3ccccc3c2=O)c(OC)c1`: -0.61%.

`Cc1cc(C)nc(N/N=C/c2c(CO)cnc(C)c2O)n1`: the inhibition is 0.23%. The same measure for `O=C1/C(=C/c2ccc(F)cc2)SC(=S)N1CCCC(=O)N1CCCCC1CCO` (stereo not given): -14.7%.

As to `CCOC(=O)C1CCCN(CCSc2ccc(C)cc2)C1` (stereo not given), the inhibition is 21.1%. On to `Cc1cccc(N2CC(C(=O)Nc3ccccc3N3CCCC3)CC2=O)c1C` (stereo not given), for which the inhibition is -3.8%. For `O=C(Cn1nnc(-c2ccccc2)n1)NC(=O)NC1CCCC1` the value was 0.46%. The same measure for `COCC(=O)Nc1ccc(Br)cc1`: -3.01%; for `CC1=C(C(=O)NC2CC(C)(C)Cc3c2cnn3-c2ccc(C)cc2)OCCO1` (stereo not given): 13.4%. The same measure for `Cc1ccc(-n2c(O)c(C=Nc3ccc(S(=O)(=O)Nc4ncccn4)cc3)c3ccccc3c2=O)cc1C`: -0.18%. Regarding `C=CCOc1nc2c(c(=O)n(C)c(=O)n2C)n1Cc1ccc(Cl)cc1Cl`, the inhibition was 62% (active). As for `CC(=O)OCCC(C)C`, the inhibition was 57.4% (active). For `N#Cc1c(-c2ccccc2)nc(SCc2cccc(C(F)(F)F)c2)[nH]c1=O` the value was 2.78%; for `CC(C)C(C)NC(=O)COc1nc2ccccc2nc1N(C)C1CCCCC1` (stereo not given), -2.52%; for `O=C(COC(=O)c1ccc(O)cc1O)c1ccc2c(c1)OCCO2`, -30.6%. The same measure for `CC1=Nn2c(nnc2-c2ccccc2)SC1`: 5.28%; for `Cc1cc(C)c2nc(N3CCC(C(=O)NCCN4CCOCC4)CC3)sc2c1`: 42.9%.

Turning to `COc1ccc(C(=O)OCC(=O)c2cc(C)n(CC3CCCO3)c2C)cc1[N+](=O)[O-]` (stereo not given), the inhibition was -7.49%. The same measure for `COc1ccc(OC)c(Cc2cnc3nc(N)nc(N)c3c2C)c1`: 63.1% (active); for `CS(=O)(=O)N1CCCC(C(=O)Nc2ccccc2C(F)(F)F)C1` (stereo not given): -2.21%.

With `Cc1ccc(NC(=O)CN(C)CC(=O)Nc2cccc(F)c2)cc1[N+](=O)[O-]`, the inhibition was 67.2% (active). The same measure for `O=C(CN(C(=O)c1csnn1)c1cccc(Cl)c1)NC1CCCC1`: -16.6%. The same measure for `O=C(Nc1ccc(S(=O)(=O)Nc2nccs2)cc1)c1cc(-c2ccncc2)nc2ccccc12`: 0.2%; for `O=C(O)CCCn1cc(NC(=O)COc2cccc(Cl)c2)cn1`: 62.4% (active). For `CNCC(O)c1ccc(O)c(O)c1` (stereo not given) the value was -2.95%; for `COc1ccc(C(=O)NCC(=O)N/N=C/c2cccnc2)cc1`, -0.02%; for `C=CCn1c(C)cc(C2=NNC(=NCC)SC2)c1C`, 93% (active).

For the compound `CCOC(=O)c1c(C)[nH]c(C(=O)NCCN2CCOCC2)c1C`, the inhibition was 17.9%. For `CCOc1ccc(-n2c(O)c(/C=N/c3ccnn3Cc3ccncc3)c3ccccc3c2=O)cc1` the value was 62.7% (active). With `COc1ccc(NC(=O)/C(N=Nc2cccc(S(=O)(=O)Nc3ccc(SC(F)F)cc3)c2)=C(\C)O)cc1`, the inhibition is -4.13%. The same measure for `O=C(Nc1ccccc1C(=O)NCCCn1ccnc1)c1ccc(Cl)cc1Cl`: 19.3%; for `COc1ccccc1-c1nnc(NC(=O)c2cccc(N3C(=O)CCC3=O)c2)o1`: -6.14%; for `CCc1ccc2nc(N(CCCN(C)C)C(=O)c3ccc4c(c3)OCCO4)sc2c1`: 11.7%. The same measure for `CCOc1cccc(/C=N/NC(=S)NCCN2CCOCC2)c1O`: 81.1% (active). Regarding `O=C(c1ccccc1)c1ccc2nc(N3CCCCC3)c3nncn3c2c1`, the inhibition is 6.66%. The same measure for `COc1ccc(Cl)cc1S(=O)(=O)N1CCN(CC(=O)C(C)(C)C)CC1`: -2.82%.
